In ChEMBL document CHEMBL4513216, “Probing the Open Global Health Chemical Diversity Library for Multistage-Active Starting Points for Next-Generation Antimalarials” (ACS Infect Dis, 2020):
Among all 69,000 compounds or so, about 8,600 (12%) showed an effect of 50% or more. What follows is part of a selection rich in strong results, with near analogues and random picks from the rest.

Test system: Plasmodium berghei
Assay: Screen against P. berghei liver stage (PbLuc), transformed with Luciferase, at 10uM
Format: functional, HepG2
Settings: tested at 10 uM

| Structure (SMILES) | INHIBITION |
| --- | --- |
| CCS(=O)(=O)N1CCc2c(CN(C)Cc3ccco3)cncc2C1 | 20.2% |
| O=C(O)c1ccccc1-c1ccc(CN2CCCC(O)C2)cc1 (stereo not given) | 48.6% |
| CN(CC1COc2ccccc2O1)C(=O)C1=NN(C)C(=O)CC1 (stereo not given) | 25.7% |
| CCOc1ccc(-n2nc(C)c(CC(C)=O)c2C)cc1C(N)=O | 52.8% |
| COC(=O)CC1CCN(C(=O)Nc2ccc(-c3ccn[nH]3)cc2)C1 (stereo not given) | 37.7% |
| c1ccc(OCCN2CCC(n3cncn3)CC2)cc1 | 37.4% |
| Cc1ncsc1CN(Cc1ccccc1)Cc1ncc[nH]1 | 46.6% |
| Fc1cccc(N2CCCC3(CN(Cc4nccs4)CCO3)C2)c1 (stereo not given) | 88.2% |
| CC[C@H]1N(Cc2ccco2)CCC[C@]12CCC(=O)N2C | 1.34% |
| Cc1cs/c(=N\C(=O)c2c3c(nc4onc(C)c24)CCC3)[nH]1 | 24.1% |
| Cc1cccc(-n2cnc(Cl)c2CO)c1 | 28% |
| CC(=O)N(C)CC(=O)Nc1cnc(-n2ccnc2)nc1 | 41.2% |
| CC(C)Cc1noc(CN2CCCC2c2noc(C3CC3)n2)n1 (stereo not given) | -31.5% |
| COc1ccccc1CCN1CCCC(CN(C)Cc2ccc(C)o2)C1 (stereo not given) | 22% |
| O=C(Nc1ccc(CC(=O)N2CCSCC2)cc1)NC1CCCC1 | 33.2% |
| CN(C)CCn1c2c(ccc1=O)CC(NCc1cnn(C)c1)CC2 (stereo not given) | 31.2% |
| Cc1cc(=O)n2ncnc2n1CC(O)c1ccccc1Cl (stereo not given) | 2.37% |
| O=C1CCC(C(=O)N2CCOC(Cc3cccc4ccccc34)C2)=NN1 (stereo not given) | 53.7% |
| Cc1cc(C(=O)NCc2cccs2)nc(N2CCCC2)n1 | -2.28% |
| CN(C)c1ncccc1CNS(=O)(=O)c1ccc(C(N)=O)cc1 | -3.2% |
| COc1cc(NC(=O)N(C)C(C2CC2)C2CC2)ncn1 | 88.4% |
| COc1cccc(C2CCCN2C(=O)c2cc3c(nc2OC)CCC3)c1 (stereo not given) | -10.8% |
| O=C(NC[C@H]1C[C@@H]2CN(C(=O)c3ccco3)C[C@@H]2O1)c1ccsc1 | 18.6% |
| O=C(CCOc1cccc(F)c1)N1CCCC(n2cccn2)C1 (stereo not given) | -18% |
| CC(C)=CCN1CCC2(CC1)c1ccccc1[C@@H](N1CCSCC1)[C@@H]2O | 56.5% |

| Structure (SMILES) | INHIBITION |
| --- | --- |
| CN(C)C(=O)CN1CCC2(CCN(C(=O)N(C)C)CC2)C1=O | -19.6% |
| COc1ccccc1C1CCCN1CC(=O)N1CCC(C(N)=O)CC1 (stereo not given) | 34% |
| N#CCC1CC(c2ccc(F)cc2)=NO1 (stereo not given) | 12.6% |
| CC(C)(N)C(=O)N1CCCC(c2cncc(Oc3cccnc3)n2)C1 (stereo not given) | 41.2% |
| Cc1nc(C)n(CC2CN(CCOc3ccccc3C#N)CCO2)n1 (stereo not given) | -15.5% |
| O=C(NC[C@H]1OC[C@@H](NC2CCCC2)[C@@H]1O)C1CCCC1 | 30.5% |
| N#Cc1ccc(CN2CC3(CCCCN3c3cccnc3)CC2=O)cc1 (stereo not given) | 57.1% |
| c1c[nH]c2nc(C3CCNC3)nc-2c1 (stereo not given) | 19.3% |
| Cn1cc(CN2CCCC3(CCN(C(=O)c4ccoc4)C3)C2)cn1 (stereo not given) | 42.7% |
| CC1CN(Cc2cccnc2)CCN1c1ccc2nncn2n1 (stereo not given) | 16.9% |
| Cc1nc(CN2CCC3(CCN(c4ncc(F)cn4)C3)C2=O)cs1 (stereo not given) | -23.7% |
| CC(C)OCCN1CCC(C(=O)c2cc(F)ccc2F)CC1 | -13.5% |
| O=C(CCOc1cccc(Cl)c1)N1CCN(c2cnccn2)CC1 | -8.11% |
| Cc1cc(C)nc(N2CCC(c3nnc(CN(C)C)n3C3CC3)CC2)n1 | -46.8% |
| COc1ccccc1NC(=O)CCNC(=O)c1ccoc1 | -37.8% |
| CCOCC1CN(Cc2ccc(F)cc2)Cc2nn(CC3CC3)cc21 (stereo not given) | 5.96% |
| NC(=O)c1nc2c(s1)CCN(C(=O)Nc1ccccc1)CC2 | 40.5% |
| Cc1[nH]c2cc(C3CCN(C(=O)c4ccccn4)CC3)nn2c(=O)c1C | 29.55% |
| Cc1cnc(C(=O)N2CCN(Cc3csc(C)n3)CC2)cn1 | -26.1% |
| COCC1c2nnn(C)c2CCN1C(=O)COc1ccccc1C (stereo not given) | 22.2% |
| O=C1NCCN1C(CNS(=O)(=O)C1CC1)Cc1cccc(F)c1 (stereo not given) | 20.1% |
| CC1CCN(C(=O)c2cnc(CC3CCCN(C)C3)cn2)CC1 (stereo not given) | 24.4% |
| COc1ccccc1C(C)(C)NC(=O)Nc1ccc(F)c(C(N)=O)c1 | -16.9% |
| c1cnc(N2CCCC(c3cc4cccnc4[nH]3)C2)nc1 (stereo not given) | 72.5% |
| Cc1ncc(CN(C)Cn2nc(-c3ccccc3)oc2=O)s1 | 3.41% |

| Structure (SMILES) | INHIBITION |
| --- | --- |
| O=C(NCCc1cnccn1)c1ccc(S(=O)(=O)NC2CCC2)cc1 | 40.3% |
| COCC1CN(C(=O)CC2Cc3ccccc3C2)Cc2c1cnn2C (stereo not given) | 59% |
| CCN(C)CC(=O)N1CCCC(c2nnc(CN3CCOCC3)n2C)C1 (stereo not given) | 55.7% |
| COCc1nc(C2CC2)nn1-c1ccccc1Cl | 37.2% |
| CCc1ncc(C(=O)c2ccc(OC)cc2)n1C | 54.2% |
| CN(C)c1nc2c(c(N(C)C)n1)CCN(C(=O)CN1CCC(O)CC1)C2 | 56.1% |
| COc1ccc(-c2ccoc2)cc1CNC1CCCC1 | 61.9% |
| Cc1cc2c(=O)n3c(nc2s1)CCN(C(=O)c1ccncc1)CC3 | 19.9% |
| CCS(=O)(=O)N1CCc2c(cccc2NCc2nc(C)c(C)o2)C1 | 52.6% |
| O=C(CCNc1ncccn1)N1CCN(c2nccs2)CC1 | 45.7% |
| CCn1cc2c(n1)C(COC)CN(c1ccc(C)nn1)C2 (stereo not given) | 36.2% |
| CC(C)C(=O)N1CC[C@H]2N(C)CC[C@@]2(C(=O)N2CCOCC2)CC1 | 14.9% |
| Cc1ccc(C2(O)CCN(C(=O)c3cccc(S(C)(=O)=O)c3)CC2)nc1 | -6.09% |
| Cc1cccc(N2CCN(CCNC(=O)C(C)n3cncn3)CC2)c1 (stereo not given) | 55.5% |
| COCCN1CCOCC12CCN(C(=O)Cc1cccs1)CC2 | 24.9% |
| CC(=O)N1CCCC1c1cccc(Cc2ccccc2Cl)n1 (stereo not given) | 38.2% |
| Cc1cccc(CNc2ccc(C(=O)N3CCC(CO)CC3)cc2)c1 | 38.3% |
| CC(C)=CCCC1(C)CCC(=O)N(CCc2csc(N)n2)C1 (stereo not given) | 39.3% |
| O=C(c1ccco1)N1CCC12CCN(c1ncc(F)cn1)CC2 | 58% |
| OC(COCc1cccs1)CN1CCc2c(ncn2C2CC2)C1 (stereo not given) | 2.97% |
| CNc1nc(N2CCN(Cc3ccsc3)C(CCO)C2)nc2c1CCC2 (stereo not given) | 53.8% |
| CCN1CC2(CC1=O)CN(Cc1ccco1)CCN(C(=O)N(C)C)C2 (stereo not given) | 5.14% |
| C=C(C)COc1cccc(CNCCc2c[nH]cn2)c1 | 29.1% |
| Cc1nc(C)c(CC(=O)NCc2ccccc2F)s1 | 31.3% |
| COc1cc(N2CCC3(CCCN(C(=O)c4cccnc4)C3)C2)ncn1 (stereo not given) | 19.8% |
